IDH1 R132H inh – blocks human mutant IDH1 R132H enzyme; IDH1-R132H enzyme, NADPH consumption, diaphorase/resazurin fluorescence; Potency, µM (titrated, usually from 76.6 µM), usual class: inhibitors; actives 0.093% (n = 390,000); AID 602179; further: nearly all actives have a fitted effect of over 65% in size
Target sequence (O75874 whole entry R132H, stated change not applied): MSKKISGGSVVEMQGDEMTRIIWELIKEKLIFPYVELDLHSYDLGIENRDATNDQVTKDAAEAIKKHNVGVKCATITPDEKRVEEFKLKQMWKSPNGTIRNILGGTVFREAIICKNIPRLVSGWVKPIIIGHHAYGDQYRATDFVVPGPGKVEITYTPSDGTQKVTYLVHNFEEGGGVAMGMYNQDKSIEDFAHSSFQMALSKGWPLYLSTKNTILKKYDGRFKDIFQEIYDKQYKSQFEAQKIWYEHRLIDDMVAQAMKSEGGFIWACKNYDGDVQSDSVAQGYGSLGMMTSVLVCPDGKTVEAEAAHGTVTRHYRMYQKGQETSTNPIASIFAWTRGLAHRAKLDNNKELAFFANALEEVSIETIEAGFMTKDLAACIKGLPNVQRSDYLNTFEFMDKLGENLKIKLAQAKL
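IDH1-R132H (0.5 ug/mL) preincubated 30 min with compound, then NADPH (0.016 mM) and alpha-KG (2 mM) added; 80 min at RT, pH 7.5. Remaining NADPH coupled via diaphorase/resazurin to fluorescence (540/590 nm); concentration-response curves normalized to no-enzyme control.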
TrxR1 inh – rat TrxR1 inhibition; O89049; recombinant rTrxR1, NADPH fluorescence consumption, selenite substrate; Potency, µM (series often up to 114 µM), actives largely listed as inhibitors; actives 1% (n = 390,000); AID 588453; further: nearly all actives have a fitted effect of over 65% in size
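Rat TrxR1 (90 nM in the dispensed reagent) was pre-reduced with 400 uM NADPH for 5 min at room temperature, then incubated with compound for 15 min. After 400 uM selenite was added, NADPH fluorescence (Ex 340/Em 450 nm) was followed for 8 min.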
TrxR1 substrate – substrates of rat thioredoxin reductase 1; O89049; purified TrxR1 substrate turnover, NADPH consumption readout; Potency, µM (highest dose often 114 µM); actives 0.01% (n = 390,000); AID 588456; further: nearly all actives have a fitted effect of over 50% in size
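Rat TrxR1, dispensed at 90 nM, was prereduced with 400 uM NADPH (final) for 5 min at ~22 deg C, then incubated with compound 15 min before 400 uM selenite. A first-read NADPH fluorescence drop versus no-compound background flagged substrates.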
Sfp inh – inhibitors of Bacillus subtilis Sfp phosphopantetheinyl transferase; Q9F4F7; Biochemical Sfp PPTase activity, qHTS; Potency, µM, hits mostly inhibitors; actives 3.5% (n = 310,000);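 further: the enzyme is Sfp with the accession as filed and its product quenches rhodamine fluorescence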
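With Hepes-Na pH 7.6 buffer containing 10 mM MgCl2, Sfp (15 nM) modified BHQ-2-YbbR (12.5 uM) using rhodamine-CoA (5 uM). Two reads 30 minutes apart at 525/598 nm yielded each well's rate.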
PLK1 PBD block – PLK1 (human) polo-box domain binding inhibition | Plk1 PBD binding of FITC phosphopeptide, fluorescence polarization | Potency, µM, hits mostly inhibitors | actives 2.8% (n = 360,000); further: series mostly up to about 57 µM; nearly all actives have a fitted effect of over 65% in size
VDR inhibitor – inhibitors of human vitamin D receptor; Potency, µM, usual class: inhibitors; AID 504847; VDR-SRC2-3 peptide fluorescence polarization, 2 h; P11473; actives 0.93% (n = 400,000)
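After 23 nl compound addition and a short centrifugation, plates sat for 2 hours at ambient temperature; polarization of fluorescence then indicated loss of VDR binding to peptide SRC2-3.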
Large screens that a line does not name were inactive. This is a sample that favours compounds with a hit; in the whole collection about 5.2% have one here. The call rests on the fitted dose curve; in most records, active means well fitted curve in the direction sought with a large enough effect; inconclusive means small, poorly fitted or top-dose-only effect, or another doubt; inactive means no such curve, though single readings can be large; an effect the other way counts as inactive or inconclusive.

CCOc1cc(N2CCOCC2)c(OCC)cc1NC(=O)c1cc(-c2ccco2)nc2ccccc12	Sfp inh 28µM
COc1ccc(NC(=O)C2(C)CCN2C(=O)CC2CCCC2)cc1OC (stereo not drawn)	none (no result: IDH1 R132H inh, TrxR1 inh, TrxR1 substrate, Sfp inh, VDR inhibitor)
N#Cc1cccc(-c2ccc3ncnc(NCc4cccnc4)c3c2)c1	none (no result: IDH1 R132H inh, TrxR1 inh, TrxR1 substrate, PLK1 PBD block)
Cc1occc1C(=O)NCc1cccc(CNC(=O)c2ccoc2C)c1	TrxR1 inh 8.91µM, Sfp inh inconclusive, PLK1 PBD block inconclusive
C=CCOn1c(=O)c(-c2cccs2)[n+]([O-])c2ccccc21	PLK1 PBD block 0.844µM
Cc1cccc(N2C(=O)N(CC(=O)C(C)(C)C)c3ccccc3S2(=O)=O)c1C	none (no result: Sfp inh, PLK1 PBD block)
O=C(CN1C(=O)C(c2ccccc2)Oc2cccnc21)NCc1ccccc1F (stereo not drawn)	PLK1 PBD block 7.5µM, VDR inhibitor inconclusive
CC(C)CNC(=O)C1Nc2ccccc2C2C=CCC12 (stereo not drawn)	TrxR1 inh 10µM, PLK1 PBD block inconclusive, VDR inhibitor inconclusive (no result: Sfp inh)
COc1ccccc1Cc1c(-c2cccc(Cl)c2)nc2ccc(Br)cn12	none (no result: IDH1 R132H inh, TrxR1 inh, TrxR1 substrate, Sfp inh, VDR inhibitor)
NC(=S)N=Nc1c(O)[nH]c2c(Cl)cc(Cl)cc12	none (no result: Sfp inh)
COc1ccc(C)cc1N(C)C(=O)c1c2c(nc3ccccc13)C(=O)N(C1CCCCC1)C2	IDH1 R132H inh inconclusive (no result: Sfp inh, PLK1 PBD block)
Nc1cccc(-c2nnc3n2CCCCC3)c1	PLK1 PBD block 17µM
CCCCCCCCCCCCCCCC(=O)N[C@@H](COP(=O)(O)O)C(=O)O	VDR inhibitor 13µM (no result: IDH1 R132H inh, TrxR1 inh, TrxR1 substrate, PLK1 PBD block)
O=C(O)c1ccccc1N/N=C/C1=C(N2CCOCC2)C(=C\c2ccccc2)/CC1	TrxR1 inh inconclusive, PLK1 PBD block inconclusive
CC1=C(/C=C/C(C)=C/C=C/C(C)=C/C(=O)O)C(C)(C)CCC1O (stereo not drawn)	VDR inhibitor 71µM (no result: IDH1 R132H inh, TrxR1 inh, TrxR1 substrate, PLK1 PBD block)
CC12CCC=CC1C(c1ccc(Br)cc1F)N(Cc1ccccc1)C2=O (stereo not drawn)	TrxR1 inh inconclusive, Sfp inh inconclusive, VDR inhibitor inconclusive (no result: IDH1 R132H inh, PLK1 PBD block)
Cc1cc(NC(=O)CSc2nccn2-c2cccc(F)c2)no1	none (no result: Sfp inh)
C=CCn1c(SCc2nc3ccccc3nc2C)nnc1-c1ccoc1C	TrxR1 inh 45µM, VDR inhibitor inconclusive
Oc1ccc(-c2csc(-c3ccccc3)n2)cc1O	Sfp inh 56.2µM
O=C(C[n+]1cccc2cc(Cl)ccc21)c1cccc([N+](=O)[O-])c1	none (no result: IDH1 R132H inh, Sfp inh, PLK1 PBD block, VDR inhibitor)
CCc1ccc2occ(CC(=O)Nc3c(C(=O)c4ccccc4)oc4ccccc34)c2c1	TrxR1 inh inconclusive (no result: Sfp inh, PLK1 PBD block)
Cc1nc2c(c(=O)[nH]1)CSCC2	none (no result: IDH1 R132H inh, TrxR1 inh, TrxR1 substrate, PLK1 PBD block)
COc1ccccc1-c1nnc2n1N=C(c1c(OC)cccc1OC)CS2	none (no result: IDH1 R132H inh, TrxR1 inh, TrxR1 substrate, PLK1 PBD block, VDR inhibitor)
C/C=C\C=C\C(=O)N1CC2(CC(c3cccc(NC(=O)CC)c3)=NO2)C[C@H]1C(N)=O (stereo partly drawn)	TrxR1 inh inconclusive, Sfp inh 35.5µM, VDR inhibitor inconclusive
NS(=O)(=O)c1ccc(NC(=S)NCc2ccc(F)cc2)cc1	TrxR1 inh inconclusive, Sfp inh inconclusive, PLK1 PBD block 21.2µM, VDR inhibitor inconclusive
COc1ccc(NC(=O)c2cc(-c3cc(F)ccc3OC)n[nH]2)c(OC)c1	none (no result: IDH1 R132H inh, TrxR1 inh, TrxR1 substrate, Sfp inh, VDR inhibitor)
COc1cccc(-c2nc(S(=O)(=O)c3ccccc3)c(N3CCC(C)CC3)o2)c1	none (no result: Sfp inh, PLK1 PBD block)
O=c1[nH]c2cc3c(cc2cc1C(c1nnnn1CC1CCCO1)N1CCCCCC1)OCCO3 (stereo not drawn)	TrxR1 inh 22µM
Cc1ccc(-c2nnc3ccc(SC(C)C(=O)O)nn23)cc1 (stereo not drawn)	Sfp inh inconclusive, PLK1 PBD block inconclusive
COc1ccc(C(=O)N/C(=C\c2cn(C)c3ccccc23)C(=O)N2CCN(C)CC2)cc1OC	PLK1 PBD block 26.7µM, VDR inhibitor inconclusive
CCn1c(SCc2nc3ccccc3c(=O)[nH]2)nc2ccccc2c1=O	none
CCN1CCN(Cc2ccc(NC(=O)c3ccc(C)c(NC(=O)c4cc(-c5ccc(Br)cc5)n[nH]4)c3)cc2C(F)(F)F)CC1	Sfp inh 79.4µM
CCOc1cc(C2Nc3cccc4cccc(c34)N2)ccc1O	TrxR1 inh 25.1µM
CCOC(=O)c1ccc(NC(=O)CSc2nc3ncc(Br)c(C)c3[nH]2)cc1	none (no result: Sfp inh, PLK1 PBD block)
O=c1[nH]c(=S)c2ncn(-c3ccccc3)c2[nH]1	TrxR1 inh inconclusive, Sfp inh 18µM, PLK1 PBD block 27µM, VDR inhibitor inconclusive
Cc1cc(Cl)ccc1C(=O)C1CCCN(C(=O)c2cncs2)C1 (stereo not drawn)	PLK1 PBD block inconclusive
Cc1cc2cc(CN(Cc3ccco3)C(=S)NCC3CCCO3)c(=O)[nH]c2cc1C (stereo not drawn)	TrxR1 inh inconclusive, Sfp inh 50µM
O=C(CSc1nnc(COc2ccccc2)n1Cc1ccco1)NCc1ccco1	TrxR1 inh 11.2µM, PLK1 PBD block inconclusive
CC(=O)c1cccc(N2C(=NC(=O)COc3ccccc3)SC3CS(=O)(=O)CC32)c1 (stereo not drawn)	PLK1 PBD block 23.8µM, VDR inhibitor inconclusive
O=C(Cn1cc(S(=O)(=O)Cc2cccc(Cl)c2)c2ccccc21)NCc1ccccc1Cl	none (no result: Sfp inh, PLK1 PBD block)
C=C1C(=O)CC2=C1[C@](Cc1ccc(F)cc1)(C(=O)OC)N(C(=O)c1ccccc1)C2	none (no result: IDH1 R132H inh, TrxR1 inh, TrxR1 substrate, Sfp inh, VDR inhibitor)
O=C(CN(Cc1cccs1)C(=O)CSc1nnc(COc2ccccc2)o1)NC1CCCC1	TrxR1 inh inconclusive
O=C(NCCc1ccccn1)c1nc(Cn2cc(Br)cn2)no1	none
c1ccc2c(c1)NCCS2	Sfp inh 89µM, PLK1 PBD block inconclusive
COc1ccc(-c2cc(C(=O)N3CCCCCC3)c3ccccc3n2)c(OC)c1	Sfp inh 40µM, PLK1 PBD block inconclusive
COc1cc(NS(=O)(=O)c2ccc(NC(=S)NC(=O)c3sc4cc(F)ccc4c3Cl)cc2)nc(OC)n1	Sfp inh 50µM, PLK1 PBD block 27µM, VDR inhibitor inconclusive
O=C(c1ccco1)N1CCN(C(=O)c2ccc(-c3ccc([N+](=O)[O-])cc3)o2)CC1	TrxR1 inh 7.1µM (no result: Sfp inh)
COc1ccccc1CNC(=O)CSc1nc2nc(C)c(Cc3ccccc3C)c(C)n2n1	none (no result: Sfp inh, PLK1 PBD block)
CCCCN(CC)C(=O)CCNS(=O)(=O)c1ccc2c(c1)c(=O)n(C)c(=O)n2C	none (no result: Sfp inh, PLK1 PBD block)
O=C(CSc1nnc(CNc2ccc(F)cc2)n1Cc1ccco1)NC1CC1	TrxR1 inh inconclusive, Sfp inh 56.2µM
CO/N=C(\C(=O)N[C@@H]1C(=O)N2C(C(=O)O)=C(COC(C)=O)CS[C@H]12)c1csc(N)n1	TrxR1 inh inconclusive, Sfp inh inconclusive, VDR inhibitor 71µM (no result: IDH1 R132H inh, PLK1 PBD block)
CC(C)(C)C(=O)Nc1sc2c(c1C(=O)Nc1ccccn1)CCCC2	PLK1 PBD block 26.7µM
